High-throughput results: PubChem, several laboratories
Rce1 inhib = blocks yeast Ras-converting enzyme. Q03530. yeast membranes, quenched prenylated peptide cleavage fluorescence. calls only. actives 0.27% (n = 290,000). AID 2563;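 active = fall in fluorescence gain of 50% or more versus controls, with final raw signal at or below 3038400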;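 note: plate controls were neutral control wells for no effect and wells lacking membranes for full effect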
Target sequence (Q03530 whole entry, looked up): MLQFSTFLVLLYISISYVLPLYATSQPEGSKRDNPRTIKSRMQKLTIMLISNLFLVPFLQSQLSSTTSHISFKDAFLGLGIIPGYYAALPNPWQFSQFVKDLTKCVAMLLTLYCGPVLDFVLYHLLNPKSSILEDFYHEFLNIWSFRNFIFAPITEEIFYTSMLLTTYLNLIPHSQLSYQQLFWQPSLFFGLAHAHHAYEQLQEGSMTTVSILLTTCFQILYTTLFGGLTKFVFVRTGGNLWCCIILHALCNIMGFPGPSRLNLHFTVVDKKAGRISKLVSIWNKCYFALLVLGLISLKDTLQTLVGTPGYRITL
Kir21 inh = blocks the mouse Kir2.1 inward-rectifier potassium channel; P35561; HEK293-Kir2.1, FluxOR thallium flux fluorescence; active compounds read low; B-score at 10 µM; actives 0.85% (n = 310,000); AID 1672;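 active = fluorescence ratio B-score at or below minus 3 SD of library scores, with starting-brightness B-score within 2 SD, cut at about -4.2 in these data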;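 note: channel flux triggered by added potassium and thallium sulfate stimulus; B-score of peak minus minimum fluorescence over baseline after thallium stimulus; more negative B-score means stronger Kir2.1 block with less thallium influx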
M18AAP inhibitor = blocks P. falciparum M18 aspartyl aminopeptidase; recombinant PfM18AAP, H-Glu-NHMec fluorogenic cleavage; inhibition, % at 7.35 µM; actives 1.2% (n = 290,000); AID 1822;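 active = inhibition above the campaign mean inhibition over all tested compounds plus 3 SD, cut at about 28% in these data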;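 note: 0% = plate median of test compound wells and 100% = 2 mM ZnCl2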
DNA FID counter = displaces DNA intercalator in HCV helicase counter-screen. actives 0.17% (n = 290,000). DNA fluorescent intercalator displacement, fluorescence. inhibition, % at 7.9 µM; in the data active = inhibition above about 37%;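 note: 0% = vehicle and 100% = reference compound; higher means more ethidium bromide displaced from hairpin DNA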
Starred values were filed as active, the others as inactive; i = inactive; . = not tested or not shown; + = active, no number. Compounds with a hit are over-represented: about 2.3% of the library has one in this group of screens.

SMILES	Rce1 inhib	Kir21 inh	M18AAP inhibitor	DNA FID counter
O=S(=O)(c1ccc(Cl)cc1)N1CCN=C1SCc1cccnc1	i	2.64	-4.5	-8.6
CCOc1ccc(Br)cc1S(=O)(=O)N1CCSC1	i	-4.95*	-1.9	-12.2
CCOc1cc(C2C3=C(CC(C)(C)CC3=O)N(CCCOC)C3=C2C(=O)CC(C)(C)C3)ccc1O	i	1.04	31.2*	-36.9
CN(C)CCCN1c2ccccc2Sc2ccc(Cl)cc21	i	-7.91*	15.4	20.9
O=C(NC(=S)Nc1cc(C(F)(F)F)ccc1Cl)c1ccccc1	i	1.26	13.7	-6.1
O=C(Nc1cc(Cl)cc(Cl)c1)c1coc(=O)c(Br)c1	+	0.82	5.7	3.8
O=c1c(O)cccc2cc(O)c(O)c(O)c12	i	-0.18	47.9*	-4.5
Cc1cccc(C)c1OCC(O)CN1CCc2ccccc2C1 (configuration not stated)	i	0.46	.	.
COC(=O)CSC1=C(C#N)C(c2ccc(C)cc2)C2=C(CCCC2=O)N1 (configuration not stated)	i	-0.11	29.6*	-2.3
OCCNC(=S)NCc1ccccc1	i	0.36	-12.1	2.2
Cc1c(N(C)C)nc2ccccc2c1N	i	0.13	-13.1	7.4
CCN1CCN(C(=S)c2ccc(SC)cc2)CC1	i	-0.73	31.0*	-2.8
O=C1c2ccccc2C(=O)c2c(NCCCN(CCO)CCO)cccc21	i	-2.82	5.3	89.0*
Cn1c(NCc2ccc(Cl)cc2)nc2ccccc21	i	-9.62*	2.5	7.0
Cc1cccc(OCC(=O)Nc2nccs2)c1C	i	2.99	5.5	-3.2
COc1cccc(N2CCc3c(C)nc4ccc(Cl)cc4c32)c1	i	-13.9*	-3.1	1.6
O=C1C(C=Nc2ccccc2O)=C(O)c2ccccc21	i	-1.34	15.3	11.2
CCCOC(=O)c1ccc(OC(=O)c2ccco2)cc1	i	-4.38*	3.8	-8.2
CCNc1c(NS(=O)(=O)c2ccc(F)c(Cl)c2)c(=O)oc2ccccc12	i	-0.54	4.9	-6.7
O=C(CCCCCNc1nc(=S)[nH]c2ccccc12)NCCC1=CCCCC1	i	0.88	1.7	-6.0
Cc1ccc(/C=C/C(=O)NN2CCN(C)CC2)cc1	i	-0.27	-0.4	2.7
Cc1cccc(OCC(O)Cn2c(=N)n(CCN3CCCCC3)c3ccccc32)c1 (configuration not stated)	i	-4.21*	6.4	39.1*
CCC1CCCCN1CCCNC(=O)c1cn(CC)c2ccc(S(=O)(=O)N3CCc4ccccc4C3)cc2c1=O (configuration not stated)	i	-0.67	8.8	48.8*
Cc1ccc(S(=O)(=O)N2CCN(CC(=O)N/N=C\C(Cl)=C\c3ccccc3)CC2)cc1	i	-0.96	-6.3	-1.6
COc1ccc(/C(C)=N/NC(=O)c2cccc(S(=O)(=O)N3CCCC3)c2)c(O)c1	i	1.01	.	.
SMILES	Rce1 inhib	Kir21 inh	M18AAP inhibitor	DNA FID counter
C/C(=N\NC(=O)CC#N)C1COc2ccccc2O1 (configuration not stated)	i	1.21	28.7*	0.9
CC(=O)Oc1ccc(/C(C)=N\N2CCN(Cc3ccc(Cl)cc3)CC2)cc1	i	-0.02	-6.5	-9.6
COc1cc(C(=O)Nc2ccc(C#N)cc2)c([N+](=O)[O-])cc1OC	i	-0.37	-3.2	20.8
COc1cc(/C=N/N=C(\N)c2nonc2N)ccc1O	i	2.07	10.9	-1.0
O=C(O)c1ccccc1N/N=C/c1cc(Br)cc(Br)c1O	i	-0.77	5.6	-6.9
CC1(C)S[C@@H]2[C@H](NC(=O)C(NC(=O)N3CCNC3=O)c3ccccc3)C(=O)N2[C@H]1C(=O)O (some centres not stated)	i	2.2	-10.9	-20.0
COc1ccc(-c2c(C)oc3c(CN4CCN(C)CC4)c(O)ccc3c2=O)cc1	+	0.34	-11.4	9.5
CCCCN(C(=O)CC1CCCC1)c1c(N)n(CC(C)C)c(=O)[nH]c1=O	i	-1.04	.	.
Cc1cc(N2CCOCC2)n2cc(-c3ccccc3)nc2n1	+	1.07	-4.1	-6.1
COC(=O)Cn1c(CN2CCN(C(=O)c3ccco3)CC2)nc2c1c(=O)n(C)c(=O)n2C	i	1.32	8.0	-17.9
Cc1ccc(Oc2c(C(N)=O)cc([N+](=O)[O-])cc2[N+](=O)[O-])cc1	i	-5.47*	-16.5	14.2
COc1cccc(/C=N/Nc2ncnc(Cl)c2N)c1O	i	-0.01	26.8	-0.8
Cn1c2ccccc2c2nnc(NN)nc21	i	1.56	29.9*	-1.6
Cc1ccc(CN2[C@@H](c3ccccc3)COCCS2(=O)=O)cc1	i	-2.18	1.7	-25.5
O=C(NCc1n[nH]c(=S)n1-c1ccc(Cl)c(Cl)c1)c1cccs1	i	1.93	25.2	-9.2
